Source: PubChem BioAssay (NCI)
Where “and” joins values, the source holds several entries; their conditions need not be identical. Identical values can stand only once. Compounds without any hit were thinned out: in the full panel of roughly 83,000, 20% have a hit.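 Growth was measured after 48 h exposure to one concentration of compound in 96-well plates. Values under 10 count as active.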 Calls of active or inactive are those of the source.

System: MDA-MB-468 breast
Test: NCI-60 one-dose screen, 48 h (100 = growth as untreated, 0 = no growth, -100 = all killed)
Conditions: 10 µM unless noted

Compound	growth
CC(C)n1nc(C#Cc2cccc3cc(-c4cccc(C(F)(F)F)c4)ncc23)c2c(N)ncnc21	98.3% (inactive)
O=C(/C=C/c1ccc([N+](=O)[O-])cc1)c1ccccc1	110% (inactive)
COc1cc2nc(C(=O)N3CCCCC3)cc(Nc3ccccc3)c2cc1OC	131% (inactive)
Cc1ccc2nc(-c3ccc(C(=O)N/N=C/c4ccc([N+](=O)[O-])cc4)cc3)[nH]c2c1	113% (inactive)
CC(=O)Oc1c(C)c(C)c2c(c1C)CCC(C)(CC(=O)OCCCCCCCCCCC[P+](c1ccccc1)(c1ccccc1)c1ccccc1)O2 (configuration not stated)	-55.7% (active)
Cc1ccc2c(c1)Sc1c(ccc3ccccc13)N2	86.6% (inactive)
Cc1c(O)c(=O)ccn1C1CCC(CC2CCC(n3ccc(=O)c(O)c3C)CC2)CC1 (configuration not stated)	0.337% (active)
O=C1CSC(c2ccccc2)N1c1ccccc1 (configuration not stated)	90.6% (inactive)
O=S1(=O)C=C(c2ccccc2)C(c2ccccc2)=C1	-68.5% (active)
O=S(=O)(Oc1ccc(-c2cn3ccoc3n2)cc1)C1CCCCC1	92.3% (inactive)
Cc1c(C(N)=O)sc2nc(C)n(/N=c3\scc(-c4ccccc4)n3Cc3ccccc3)c(=O)c12	79.9% (inactive)
Cc1cc(/C=C/c2ccc3cc(N(C)C)ccc3[n+]2C)c(C)n1-c1ccccc1	-81.9% (active)
NC(N)=Nc1ccc(Oc2cccc(Nc3ccc(Cl)cc3)c2)cn1	-27.9% (active)
CCOC(=O)CN1CCC(C(=O)OCC)CC1	114% (inactive)
O=C(O)c1occ(Cl)c1Cl	107% (inactive)
O=C(Nc1ccc(Oc2ccc(NC(=O)Nc3ccc([N+](=O)[O-])cc3)cc2)cc1)Nc1ccc([N+](=O)[O-])cc1	-3.83% (active)
CC(=O)c1cc(O)c2ccccc2c1O	63.9% (inactive)
COc1cc(C2CC(c3ccc(Nc4ccnc5cc(Cl)ccc45)cc3)=NN2C=O)cc(OC)c1OC (configuration not stated)	-7.9% (active)
Oc1ccc(-c2nc3ccc4[nH]ncc4c3c3c2CCCC3)c2cccnc12	-17.1% (active)
CNCCCNc1ccnc2cc(Cl)ccc12	-85% (active)
CC(C)C(=O)Nc1ccc([N+](=O)[O-])c(C(F)(F)F)c1	61.7% (inactive)
O=S(=O)(c1cc(Cl)ccc1O)c1cc(Cl)ccc1O	63.1% (inactive)

Compound	growth
O=[N+]([O-])c1ccc(NS(=O)(=O)c2ccccc2)c2ccccc12	17% (inactive)
C=CCN(CC#N)CC=C	101% (inactive)
Nc1cccc2c1C(=O)c1cccc(NC(=O)c3ccccc3)c1C2=O	10.6% (inactive)
COc1ccc(N)c(N)c1	84% (inactive)
Cn1cc(-c2nn3cc(-c4ccncc4)nc3s2)c2cc(F)ccc21	54.6% (inactive)
CC(=O)ON1CCCC(P(=O)(OCCSC(=O)C(C)(C)C)OCCSC(=O)C(C)(C)C)C1=O (configuration not stated)	32% (inactive)
COc1cc(OC)c(C2C(Cl)C(=O)N2Nc2ncnc3ccccc23)cc1OC (configuration not stated)	92.5% (inactive)
O=C1C(Cl)=C(NCCCN(CCCNC2=C(Cl)C(=O)c3ccccc3C2=O)C2=C(Cl)C(=O)c3ccccc3C2=O)C(=O)c2ccccc21	-7.83% (active)
O=C(Nc1ccccc1[N+](=O)[O-])c1ccc(Cl)c(Cl)c1	65.7% (inactive)
Cc1cccc(NC(=O)CSc2nc3ccccc3[nH]2)c1	104% (inactive)
CCOC(=O)c1cnc2c(C)cc(C)cc2c1NCCCN(C)C	16.5% (inactive)
Cc1cc(C)c2nc3nc(C)cc(C)c3c(N)c2c1	48.4% (inactive)
CCC(=O)Oc1cc(Cl)c(Cl)cc1Cl	113% (inactive)
COc1ccc(Oc2ccc(/C=N/NC(=O)CSc3nc4ccccc4c(=O)n3-c3ccc(Cl)cc3)cc2)cc1	66.8% (inactive)
COc1ccc(-c2nc3sccn3c2-c2ccnc(NCCCNS(=O)(=O)c3ccc(F)cc3)n2)cc1	6.78% (active)
COc1cc(/C=C2\C(=O)N(c3c(Cl)cccc3Cl)c3ccccc32)cc(OC)c1OCCCCCCn1c2ccccc2c(=O)c2ccccc21	108% (inactive)
O=[N+]([O-])c1cnc(Sc2ccncn2)c([N+](=O)[O-])c1	-44.4% (active)
CC1=CC(=O)c2cccc(NC3=NCCO3)c21	107% (inactive)
CC[N+](CC)(CC(=O)Nc1c(C)cccc1C)Cc1ccccc1	63.8% (inactive)
Nc1nc(=S)c2ncn(C3OC(CO)C(O)C3O)c2[nH]1 (configuration not stated)	114% (inactive) and -12.1% (active)
O=C(Nc1ccccc1O)c1ccc(Oc2cccc(C(=O)Nc3ccccc3O)c2)cc1	-27.2% (active)
C/C(CC1(O)C(=O)Nc2ccccc21)=N\O (configuration not stated)	92% (inactive)

Compound	growth
COc1ccc(-c2nc3ccccn3c2-c2nnc(-c3cc(OC)c(OC)c(OC)c3)o2)cc1	44.3% (inactive)
CCCCCCCCOC(=O)c1ccc(O)c(OC)c1	99.2% (inactive)
CCCCCCCN(CCCCCCC)C(=N)c1ccnc2ccccc12	-83.5% (active)
N#Cc1c(-c2ccc(Cl)cc2)nc(SCC(=O)NC2=NN=C(c3ccccc3)CS2)[nH]c1=O	47.7% (inactive)
COc1cc(OC)c(S(=O)(=O)NNC(=O)c2ccncc2)cc1C(=O)/C=C/c1ccc(C)cc1	38.3% (inactive)
N#Cc1ccc(OC(=O)Nc2c(Cl)cc(Cl)cc2Cl)cc1	97% (inactive)
NC(=O)c1cccc(-n2ccc3cc(NC(=O)Nc4cc(C(F)(F)F)cc(C(F)(F)F)c4)ccc32)n1	40.7% (inactive)
COc1cc2c(cc1-c1c(C)noc1C)ncc1nc(C3CC3)n([C@H](C)COC(F)F)c12	46% (inactive)
CCCCCCCCCCOC(C)=O	110% (inactive)
Cc1ccc([C@@H]2C[C@H](O)Cc3ccccc3N2)s1	124% (inactive)
COc1ccc(-c2nn(-c3cccc(NC(=O)Nc4cc(C(F)(F)F)cc(C(F)(F)F)c4)c3)cc2-c2ccncc2)cc1Cl	17.7% (inactive)
Cc1nc2c(nnn2-c2ccccc2)c2nc(-c3ccc(Cl)cc3)oc(=O)c12	106% (inactive)
O=C(Nc1ccc(-c2nc3cc4ccccc4cc3[nH]2)cc1)c1cccc(Br)c1	48.3% (inactive)
N[C@H](C(=O)O)[C@@H]1CC(Cl)=NO1	29.4% [20 µM] (inactive)
CN1CCN(c2ccc(Nc3nc(NCCCNS(=O)(=O)c4ccc(C(F)(F)F)cc4)c4sccc4n3)cc2)CC1	-80.9% (active)
Nc1no[n+]([O-])c1-c1nnc2c(n1)-c1ccccc1C2=O	41.5% (inactive)
C=C(Cl)COC(=O)C(C)(C)O	118% (inactive)
NCCCNc1nc2ccccc2c2c(=O)c3cc(F)ccc3sc12	1.26% (active)
COc1ccc(-c2ccc(-c3ccc(C(=N)N)c(F)c3)s2)cc1	-78.7% (active)
Cc1ccccc1-n1nnc(C(=O)Nc2nc3ccc(F)cc3s2)c1C	32.8% (inactive)
CCCCCCCCCCCCCCCCCC1=NCCCN1CCO	110% (inactive)
Cc1ccc(S(=O)(=O)c2c(COC(=O)c3cccc(C)c3)c(-c3ccccc3)nn2C)cc1	-83.9% (active)

Compound	growth
NC(N)=N/N=C(/c1ccccc1)c1ccc(F)cc1	14.9% (inactive)
Nc1nn(C(=O)Nc2ccc(Cc3ccccc3)cc2)c2ccc(Cl)cc12	72.3% (inactive)
O=C1c2ccccc2C(=Cc2ccccc2)c2ccccc21	-7.09% (active)
Cc1nc2sc(C(=O)Nc3cccc(Br)c3)c(N)c2cc1C(O)c1ccccc1 (configuration not stated)	11.9% (inactive)
CSc1nc(C)c([N+](=O)[O-])c(N)n1	106% (inactive)
CCCCCCCC[Si](OCC)(OCC)OCC	97.5% (inactive)
O=C(Nc1cccc(-n2cc(-c3ccncc3)c(-c3ccc(O)c(Cl)c3)n2)c1)c1ccc(N2CCOCC2)c(C(F)(F)F)c1	65.9% (inactive)
COc1ccc(NC(=O)/C(=C/N2C(=O)/C(=C/c3ccc(OC)c(OC)c3)NC2=S)C(C)=O)cc1	40.1% (inactive)
COc1ccc(/C=C/c2nc(NCCCN(C)C)c3ccccc3n2)cc1	-43.8% (active)
COc1ccc(NC(=O)/N=c2\oc3c(OC)cccc3cc2-c2cc3ccccc3[nH]2)cc1	61.1% (inactive)
COC(=O)/C(CCC=C(C)C)=C1\[C@@H](OC(C)=O)C[C@@]2(C)[C@H]1C/C(=N/O)[C@H]1[C@@]3(C)CC/C(=N\O)[C@@H](C)[C@@H]3CC[C@@]12C	96.8% (inactive)
CN(C)c1cccc2c(S(=O)(=O)Nc3cccc(-c4csc(NC(=O)CCCCCN5CCN(CCO)CC5)n4)c3)cccc12	79.3% (inactive)
COC(=O)[C@]12CC[C@@H](C)[C@H](C)[C@@H]1C1=CC[C@@H]3[C@@]4(C)C=C(O)C(=O)C(C)=C4CC[C@@]3(C)[C@]1(C)CC2	10.6% (inactive)
COc1nc2c(c(=O)n1C)CN(c1ccccc1)C(=O)CN2C	4.41% [100 µM] (active)
C=C1C(=O)O[C@H]2[C@H]1CC/C(COC(=O)c1cc3ccccc3s1)=C\CC[C@@]1(C)O[C@@H]21	-48.4% (active)
CN(C)c1ccc(-c2c(C#N)c(N)nn2C(=O)c2ccc(NC(=O)c3ccccn3)cc2)cc1	119% (inactive)
Cc1cc(/C=C\c2ccc3ccccc3[n+]2C)c(O)c2ncccc12	-27% (active)
Cc1ccccc1NC(=O)Cn1cc(CN2CCN(c3ccnc4cc(Cl)ccc34)CC2)nn1	93% (inactive)
Cc1cc(CC(=O)O)n(C)c1C(=O)c1ccc(Cl)cc1	101% (inactive)
Brc1ccc(SSc2ccc(Br)cc2)cc1	87% (inactive)
COc1ccc2nc(Cl)c(/C=C/C(=O)c3ccc(NC(=O)CSc4nnc(-c5ccc(Cl)c(Cl)c5)n4-c4ccccc4)cc3)cc2c1	98.2% (inactive)
